This is an account of results in PubChem BioAssay AID651791 (National Center for Advancing Translational Sciences (NCATS), 2012).

The structures appear in SMILES notation. Inconclusive results are not listed. Activity calls are given as the source filed them. The call rests on the fitted dose curve; in most records, active means well fitted inhibition curve with a large enough effect; inconclusive means small, poorly fitted or top-dose-only effect; inactive means no such curve, though single readings can be large or run the other way.
Potency means the concentration at half of the fitted maximal effect.

This assay is described as follows: InCell qHTS Assay for Inhibitors of the mTORC1 Signaling Pathway in MEF (Tsc2-/-, p53-/-) Cells: Hit Validation.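 Further: phospho-S6 Ser235/236 signal normalized to propidium iodide cell count per well; nearly all actives have a fitted effect of over 75% in size.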 To be noted: phospho-rpS6 immunofluorescence, 24 h; activity change, negative = inhibition: at 38.3 µM (top of the series). In general terms: Quantitative high-throughput screening tests each substance at several concentrations.
As to `COc1ccccc1C(=O)Nc1ccc(-c2cc(C(F)(F)F)nn2-c2ccccc2)cc1`, the activity change, negative = inhibition was -100%. In the case of `CCS(=O)(=O)c1oc(-c2ccc(F)cc2)nc1S(=O)(=O)c1ccc(Br)cc1`, the Potency was 3.69 µM (active). On to `CC(C)CCNc1nc(Nc2ccccc2)c2cnn(C)c2n1`, for which the activity change, negative = inhibition was -100%.

Take `COc1cccc(-c2nc(SCC(=O)NCC3CCCO3)c(-c3ccc(F)cc3)[nH]2)c1` (configuration not stated): the activity change, negative = inhibition was -100%. Turning to `COc1cc(Cl)c(C)cc1NC(c1ccccc1)c1nnc(-c2ccccc2Cl)o1` (configuration not stated), the activity change, negative = inhibition was -100%. Consider `Cc1ccc(CS(=O)(=O)c2ncc(Cl)c(C(=O)Nc3nnc(C(C)C)s3)n2)cc1`, for which the Potency was 6.56 µM (active).

As to `COc1ccc(Cn2c(C(=O)O)c(CNCc3ccc(SC)cc3)c3ccc(OC)cc32)cc1`, the activity change, negative = inhibition is -100%. On the same count and under the same terms, the value for `Cc1nc2ccc(S(=O)(=O)CCC(=O)Nc3ccc(Cl)cc3)cc2s1` was -100%; that for `Cc1cccc(NC(=O)c2c(N)sc3c2CCC(C)C3)c1` (configuration not stated) was -100%. Regarding `Cc1ccc([C@H]2Nc3ccc(S(=O)(=O)Nc4cccc(Cl)c4C)cc3[C@H]3C=CC[C@H]32)cc1`, the activity change, negative = inhibition is -100%. As to `CCS(=O)(=O)c1ncc(Cl)c(C(=O)N(Cc2ccccc2)Cc2ccco2)n1`, the Potency is 3.69 µM (active). Turning to `COc1ccc(N2CCN(C(=O)C(C)n3nc(C)c4sc5ccccc5c4c3=O)CC2)cc1` (configuration not stated), the activity change, negative = inhibition was -100%. The same measure, in the same setting: the value for `Cc1nn(CCCC(=O)NCc2ccccc2)c(=O)c2c1sc1ccccc12` was -100%. On the same count and under the same terms, the value for `COc1cc(C(=O)NC(c2ccccc2Cl)c2cc(Cl)c3cccnc3c2O)cc(OC)c1OC` (configuration not stated) was -100%; that for `CCOC(=O)c1cnc2ccc(OCC)cc2c1NCCc1ccc(OC)c(OC)c1` was -100%.

On to `Cc1ccccc1C(=O)N1CCN(CCc2ccccn2)CC1`, for which the activity change, negative = inhibition was -100%.

`CCOc1ccc(CC(=O)NC2CC(=O)N(c3ccc4c(c3)OCCO4)C2)cc1` (configuration not stated): the activity change, negative = inhibition is -100%. Same read-out and setting: the figure for `COc1cc(Nc2nc(SCC(=O)c3ccc(Cl)c(Cl)c3)nc3ccccc23)cc(OC)c1` is -16.4%. On the same count and under the same terms, the figure for `CCCCNC(=O)CSc1nc2nc(C)c(Cc3ccccc3C)c(C)n2n1` is -100%. On the same count and under the same terms, the figure for `Cc1ccc(NC(=O)CCS(=O)(=O)c2ccc3nc(C)sc3c2)cc1` is -100%; for `COc1ccccc1C1C=C(c2ccc(Cl)cc2)Nc2nc(-c3ccc(Cl)cc3)nn21` (configuration not stated) it is -100%. On to `Cc1ccc(CN(Cc2ccco2)C(=O)c2cccc(C)c2)cc1`, for which the activity change, negative = inhibition was -100%. In the case of `Cc1nn(CC(=O)N2CCN(c3ccccc3F)CC2)c(=O)c2cccn12`, the activity change, negative = inhibition is -100%. On the same count and under the same terms, the figure for `COc1ccc(OCC(=O)NCc2ccc3c(c2)CCN3C(=O)c2cccc(C)c2)cc1` is -100%. The same measure, in the same setting: the value for `CCOc1ccc(Nc2nc(N)c(C(=O)c3ccccc3Cl)s2)cc1` was -100%; that for `COc1ccc(CCNC(=O)CCCn2nc(C)c3sc4ccccc4c3c2=O)cc1OC` was -100%.

For `CCOC(=O)Cn1c(=O)c2c(nc(N3CCOCC3)n2Cc2ccccc2)n(C)c1=O`, the Potency is 11.7 µM (active).

Regarding `CCC(=O)C1=C(c2ccc(Cl)cc2)N(C(=O)CC)n2c(C)nnc2S1`, the Potency is 2.61 µM (active). In the case of `COc1ccc(-c2nc(CCNC(=O)c3c(F)cccc3Cl)cs2)cc1`, the activity change, negative = inhibition was -100%.

Regarding `CC(C)OCc1cc(CN2CCN(c3cccc(C(F)(F)F)c3)CC2)c(O)c2ncccc12`, the activity change, negative = inhibition was -100%. As to `CC1=Nc2cc(C(=O)NC3CCCC3)ccc2Sc2ccc(Cl)cc21`, the activity change, negative = inhibition was -100%.

As to `O=C(COc1ccc(F)cc1)Nc1ccc(Cl)c(-c2nc3ccccc3[nH]2)c1`, the activity change, negative = inhibition is -100%. For the molecule `COCc1oc2ccc(NS(=O)(=O)c3ccc(C)cc3)cc2c1C(=O)OC`, the activity change, negative = inhibition was -6.75%. Still for that read-out and setting: the figure for `Cc1ccc(C(=O)c2cn(CC(=O)NCc3ccccc3Cl)c3nc(C)ccc3c2=O)cc1` is -100%. Turning to `Cc1ccc(OCC(O)Cn2c(=N)n(CCN3CCCCC3)c3ccccc32)cc1` (configuration not stated), the Potency was 16.5 µM (active). With `CC(C)CCNC(=O)Nc1ccc2c(c1)N(C)C(=O)c1ccccc1S2`, the activity change, negative = inhibition was -100%. On to `COc1ccc(-c2nc(S(=O)(=O)c3ccc(Cl)cc3)c(N3CCCCCC3)o2)cc1`, for which the activity change, negative = inhibition was -100%.
